Laboratory results published in the supplement of paper PMC10681739.

Columns and labels:
RUNX1 [1] = target: RUNX1 (UniProt Q01196); assay: RUNX1 binding intensity (PBM fluorescence), RUNX1 alone (arbitrary fluorescence units); higher = stronger binding; settings: RUNX1 concentration 2 nM; ETS1 concentration 0 nM
Method: (§1)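 Cooperative gcPBM on 36-bp genomic probes with neighbouring ETS1 and RUNX1 sites. Recombinant human RUNX1 (2 nM) was incubated alone or with ETS1 (25 nM) and detected with anti-RUNX1 antibody plus Alexa488 secondary. Values are medians over 4 replicate spots; the RUNX1+ETS1 data were normalised to the RUNX1-only data. The probes sit in constant array flanks that are not printed.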

RUNX1 [2] = target: RUNX1 (UniProt Q01196); assay: RUNX1 binding intensity (PBM fluorescence) in presence of ETS1, normalised to RUNX1-only experiment (arbitrary fluorescence units); higher = stronger binding; settings: RUNX1 concentration 2 nM; ETS1 concentration 25 nM
Method: as §1

ETS1 [3] = target: T1, ETS1 (UniProt P14921); assay: ETS1 binding intensity (PBM fluorescence), ETS1 alone (arbitrary fluorescence units); higher = stronger binding; settings: ETS1 concentration 1 nM; RUNX1 concentration 0 nM
T1 sequence: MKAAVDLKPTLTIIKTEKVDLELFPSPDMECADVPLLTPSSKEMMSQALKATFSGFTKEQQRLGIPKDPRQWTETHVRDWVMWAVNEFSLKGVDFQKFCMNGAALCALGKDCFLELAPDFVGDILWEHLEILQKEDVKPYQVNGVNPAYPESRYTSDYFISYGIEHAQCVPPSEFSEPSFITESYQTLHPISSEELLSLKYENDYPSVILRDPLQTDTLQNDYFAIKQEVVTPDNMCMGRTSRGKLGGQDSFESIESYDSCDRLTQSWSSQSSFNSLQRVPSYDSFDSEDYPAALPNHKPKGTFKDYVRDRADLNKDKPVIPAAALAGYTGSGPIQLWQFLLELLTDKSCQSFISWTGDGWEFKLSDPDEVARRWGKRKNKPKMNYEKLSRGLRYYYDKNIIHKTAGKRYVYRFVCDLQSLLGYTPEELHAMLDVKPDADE

ETS1 [4] = target: T1, ETS1; assay: ETS1 binding intensity (PBM fluorescence) in presence of RUNX1, normalised to ETS1-only experiment (arbitrary fluorescence units); higher = stronger binding; settings: ETS1 concentration 1 nM; RUNX1 concentration 25 nM
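Wherever RUNX1 binding intensity (PBM fluorescence) in presence of ETS1, normalised to RUNX1-only experiment is given: Full-length recombinant human ETS1 or RUNX1 bound to double-stranded 36-bp genomic probes on microarrays, detected by protein-specific primary antibody and Alexa488 secondary, spot fluorescence as median of four replicate spots.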
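Wherever RUNX1 binding intensity (PBM fluorescence), RUNX1 alone is given: Full-length recombinant human RUNX1 bound to double-stranded 36-bp genomic probes on a high-density microarray, scored as Alexa488 fluorescence per spot via anti-RUNX1 antibody, median of four replicate spots.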

Chain of RUNX1 (Q01196 whole entry): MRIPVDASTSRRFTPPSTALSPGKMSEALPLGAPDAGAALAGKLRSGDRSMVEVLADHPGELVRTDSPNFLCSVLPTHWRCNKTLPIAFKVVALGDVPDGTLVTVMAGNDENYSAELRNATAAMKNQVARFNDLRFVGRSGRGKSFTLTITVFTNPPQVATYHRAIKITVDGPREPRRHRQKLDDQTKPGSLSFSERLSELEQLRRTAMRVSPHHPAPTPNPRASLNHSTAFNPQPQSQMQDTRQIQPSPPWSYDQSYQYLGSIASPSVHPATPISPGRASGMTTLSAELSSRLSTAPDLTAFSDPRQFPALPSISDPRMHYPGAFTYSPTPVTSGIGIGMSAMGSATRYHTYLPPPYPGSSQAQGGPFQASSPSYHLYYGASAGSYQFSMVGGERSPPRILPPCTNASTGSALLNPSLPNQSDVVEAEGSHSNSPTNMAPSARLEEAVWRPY

Row | Sequence | RUNX1 binding intensity (RUNX1 [1]) | RUNX1 binding intensity (RUNX1 [2]) | ETS1 binding intensity (ETS1 [3]) | ETS1 binding intensity (ETS1 [4])
1 | AATCATCAGGGAAATGCAAATCAAAACCACAATCAG | 1480 | 1300 | – | –
2 | AACTCCTGGCCGGAACGGCACAGACCGCACTCCCGC | 938 | 917 | – | –
3 | GGCCCTTCTGGGGCAGGATGTGGTGCCTGCCAAAGG | – | 891 | 4650 | 6110
4 | CAACCCAAGGGGATGTGCTCACTGCGGTGAGGAGGC | 806 | 893 | – | –
5 | TCTGGCTGGGTGTTGGGATGTGGTTAACCGGGTTGG | 797 | 876 | – | –
6 | CTGAGACATCCTGATAATTCTGTGGGTTACCCCAAA | 728 | 1280 | – | –
7 | GTCCCCGTAACAGGATGTGGTGAGCTGTTATACCAC | 802 | 4520 | – | –
8 | GTGGGGCAGGATGTGCTTGCCTGGCTGCGGTTGGAC | 877 | 2230 | – | –
9 | TGCAGCGCATCCTGGGACGTGCGGGCGGTGCATGAG | 727 | 923 | – | –
10 | ATGGTCCAGGAAGATAAGGGCTGAAAACCACCCACT | 857 | 824 | – | –
11 | ACTTACTTCCCGACGTCACAGCCACCGAAACCACAG | – | 2090 | 468 | 464
12 | GAGGGAGCAGTTCCGGGTGCGGTGCGCGCCAGGGGC | 1650 | 2060 | – | –
13 | TACAGCTTCCTTCACCCCACTTGTGGCCTGGGTTAC | 814 | 913 | – | –
14 | CCCAGAGCTTCCGATTGGCTCTTCTGTGGTGGCGGG | 1010 | 1170 | – | –
15 | TCAATAAGACAGGATGTTCTCCAACCGCATTAAGCT | – | 2910 | 3270 | 22100
16 | CCGGTCCTGACCGGAAGCGGTAACCGTCACTCCTTC | – | 7940 | 21100 | 29000
17 | TGGTTTCCGGGCTGGGGTTAGAATAGGCCACAAGGT | – | 1740 | 494 | 536
18 | TAGGCGGAAAGCCCGCTAGCCTAAACCACAGAGGGT | 896 | 872 | – | –
19 | AGACTCCATCCGCCATGTTGGATGCCGCAGATTCGC | 813 | 1050 | – | –

Row | Sequence | RUNX1 binding intensity (RUNX1 [1]) | RUNX1 binding intensity (RUNX1 [2]) | ETS1 binding intensity (ETS1 [3]) | ETS1 binding intensity (ETS1 [4])
20 | GTGCCTTTTCATGTGGGATGTGGCTTCAAGGAGACC | 911 | 822 | – | –
21 | TCTAAATCACTTCCTGTTACAGAAACCACAGGCCTG | 1220 | 4430 | – | –
22 | GGGCATGGTGGCTTCCGACCGCGGGGACCCCGAGAG | 738 | 956 | – | –
23 | ATGTCAGGAAGAGGCTCAGGGCTGTGGTTTCTCTGT | 979 | 1070 | – | –
24 | CGGCTAGGAAATAAAGAGCCTTCTCTCCGCGGTAGG | 2270 | 2200 | – | –
25 | CAGACACCAACGCTCGGAAACCGCCAGACACCAAGG | 1030 | 888 | – | –
26 | TTACCCCAGGAAAAGCCTCCTCACCGCAGTGACCAG | 998 | 905 | – | –
27 | GAACCTGGGAGGCGGAAGTTGCGGTTAGCCGAGATC | 13500 | 56300 | – | –
28 | TGACATTTCCGGCCCCACCTCGGCCCGCAGCGCCGC | – | 2320 | 1180 | 1170
29 | GCAGCTCTGGCAGGATGCGGTTAAATATGTAGCCAC | – | 11300 | 2030 | 12800
30 | TCCCGAGAGCCGGAAGCAGCCGCAGGCCCCGCCACA | – | 1330 | 3950 | 4410
31 | CATCTCGGAAACGGACAGCAAGATCCCGCATTAACA | 977 | 853 | – | –
32 | AGAACAGCAGGAAATAAATACCCACCTCAGGACTGC | – | 887 | 959 | 1050
33 | TGCTGCAGCGGCGCTTCCTGGTGGTCAGGGCGCCAT | 707 | 924 | – | –
34 | GGGTGAGTATTTCCTCCTGCGGTGGGTCGGCATGTA | 796 | 1570 | – | –
35 | CGGCGCCTTCCGCAGAGGGACTGCGGCTTTCTGCGC | 946 | 1390 | – | –
36 | AGCTTCCGAGTCTGTTGTGGAGTGGGAACCGCGACT | 724 | 1020 | – | –
37 | TTCATAAAGGAGAGGAAACCTGACCACGACAGAAAG | 897 | 754 | – | –
38 | GACAGTTTTCCGGCCTAGTTTGCGGCTGCTCCTGCC | 830 | 2440 | – | –

Row | Sequence | RUNX1 binding intensity (RUNX1 [1]) | RUNX1 binding intensity (RUNX1 [2]) | ETS1 binding intensity (ETS1 [3]) | ETS1 binding intensity (ETS1 [4])
39 | CACCCTGCCACTTCCCTAAACTCCCCGCACAGGCCG | 1640 | 2140 | – | –
40 | TGACACCAGCCCTGAGGATGTGGTTCATCCTCCCAC | 868 | 817 | – | –
41 | TAGCCGTACGGAAATGTTTGTGGTTCTCTGCATCTA | 912 | 1230 | – | –
42 | CGAACTCCCGTCCGGCCGCGCCCGCAGCCCGCCGCC | 960 | 1130 | – | –
43 | CTAGCCAGGAAGATAAAGAAGAAACCACCAAAGAGA | 870 | 834 | – | –
44 | GTAGGGAAGACGGGATGTGGGTTTTCAGCCGTGGCC | 730 | 2520 | – | –
45 | CGGCGCGGCGGACGTTGCTGCGGTAGGACGTGCCCG | 838 | 875 | – | –
46 | CCATCCAGGAAGCTTATGGTGCAACCGCAGTGTGCC | 943 | 1620 | – | –
47 | CTTTGTTGAAAAGGATGTGGTCATCTGATCTTGCTG | 864 | 2000 | – | –
48 | TCGCCCACTTCCCCACCTCTCAAAAGACCACAGGCA | 1560 | 2140 | – | –
49 | TCCACAGCCGGTTCCGGCCGGTTCCCACAAGCCCCT | 844 | 1130 | – | –
50 | GGCCCGGCCGGAAGAAGCCACCTCCCCCGCACGCGT | 849 | 1240 | – | –
51 | GCCTCCTTCCTGGGCTCCTTTAAGAGGGTGGTAACG | 743 | 1130 | – | –
52 | AGTCGGAAGCCATCTGCCCCAACTTGCGGTCTTCAC | 1070 | 1080 | – | –
53 | TGACATGGCTTCCGCCTTGGGCTTTGTGGTCTCCCA | 890 | 1760 | – | –
54 | ATTAAAAAAATTTCCTTTGTGGTCACTTAGTTATTA | 1350 | 1520 | – | –
55 | CAAGGAGGCTTCCTGCGTGGGGCCGCAGAGCGAGTC | 658 | 869 | – | –
56 | CTCCCGGACGCTAACGTCTGGCAAACCACATTGCCC | 993 | 857 | – | –
57 | TTCAACAGGATGTGGGAACTTGACTCTCGCCGCAAA | 737 | 3720 | – | –
